Results filed as inconclusive are left out. Activity calls are given as the source filed them. Calls come from the whole dose curve; as a rule, active = well fitted cell-killing curve with a large enough effect; inconclusive = small, poorly fitted or top-dose-only effect, or effect the other way; inactive = no such curve, though single readings can be large or run the other way. Non-standard residues stand in square brackets, D forms with d. Residues, ends and D or L forms follow the SMILES beside them. *: point of attachment. Nva = CCC[C@H](N)C(=O)O; Cbz = O=C(OCc1ccccc1)*
Columns and labels:
[1] = Quantitative High-Throughput drug screen in 47 multiple myeloma cell lines against the NCATS MIPE library collection: U266_ATCC cell viability assay (AID 1919864); note: nearly all actives have a fitted effect of over 35% in size
Procedure, shortened: (§1)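 500 cells/well per myeloma line exposed to pinned MIPE 4.0 compounds for 48 h at 37 °C, 5% CO2. Viability read as ATP by CellTiter-Glo luminescence, normalised to DMSO-only (100%) and media-only (0%) wells.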

[2] = Quantitative High-Throughput drug screen in 47 multiple myeloma cell lines against the NCATS MIPE library collection: XG6_PLB cell viability assay (AID 1919865); note: nearly all actives have a fitted effect of over 40% in size
Procedure, shortened: as §1

[3] = Quantitative High-Throughput drug screen in 47 multiple myeloma cell lines against the NCATS MIPE library collection: XG1_PLB cell viability assay (AID 1919866); note: nearly all actives have a fitted effect of over 35% in size
Procedure, shortened: as §1

[4] = Quantitative High-Throughput drug screen in 47 multiple myeloma cell lines against the NCATS MIPE library collection: VP6_DJ cell viability assay (AID 1919867); note: nearly all actives have a fitted effect of over 40% in size
Procedure, shortened: as §1

[5] = Quantitative High-Throughput drug screen in 47 multiple myeloma cell lines against the NCATS MIPE library collection: UTMC2_PLB cell viability assay (AID 1919868); details: CellTiter-Glo ATP luminescence, 48 h; viability (% of DMSO control): at 45.8 µM (top of the series); note: nearly all actives have a fitted effect of over 55% in size
Procedure, shortened: as §1

[6] = Quantitative High-Throughput drug screen in 47 multiple myeloma cell lines against the NCATS MIPE library collection: PE2_PLB cell viability assay (AID 1919869); note: nearly all actives have a fitted effect of over 35% in size
Procedure, shortened: as §1

[7] = Quantitative High-Throughput drug screen in 47 multiple myeloma cell lines against the NCATS MIPE library collection: PCM6_Riken cell viability assay (AID 1919870); note: nearly all actives have a fitted effect of over 30% in size
Procedure, shortened: as §1

[8] = Quantitative High-Throughput drug screen in 47 multiple myeloma cell lines against the NCATS MIPE library collection: RPMI8226_ATCC cell viability assay (AID 1919871); note: nearly all actives have a fitted effect of over 30% in size
Procedure, shortened: as §1

[9] = Quantitative High-Throughput drug screen in 47 multiple myeloma cell lines against the NCATS MIPE library collection: OPM2_DSMZ cell viability assay (AID 1919872); note: nearly all actives have a fitted effect of over 30% in size
Procedure, shortened: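 Approved and investigational drugs from MIPE 4.0 were added by pin tool to 500 cells per well. After 48 hours at 37C, ATP-based CellTiter-Glo luminescence indicated remaining viability.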

[10] = Quantitative High-Throughput drug screen in 47 multiple myeloma cell lines against the NCATS MIPE library collection: KMS11_JCRBsus cell viability assay (AID 1919873); note: nearly all actives have a fitted effect of over 50% in size
Procedure, shortened: as §1

Measured: Potency
Potency is the fitted concentration of half-maximal effect.

CCNC(=O)Nc1ccc(-c2nc3c(c(N4CCOC[C@H]4C)n2)CCN(C2COC2)C3)cc1
active: [1] 6620 nM | [2] 935 nM | [3] 526 nM | [4] 1050 nM | [5] 1180 nM | [6] 1180 nM | [7] 1320 nM | [8] 743 nM | [9] 1660 nM | [10] 296 nM

Nc1nc(N)c2nc(-c3cccc(O)c3)c(-c3cccc(O)c3)nc2n1
active: [1] 18700 nM | [2] 3320 nM | [3] 4180 nM | [4] 3320 nM | [5] 3720 nM | [6] 2960 nM | [7] 2640 nM

COC[C@H](NC(=O)c1cnc(C)s1)C(=O)N[C@@H](COC)C(=O)N[C@@H](Cc1ccccc1)C(=O)[C@@]1(C)CO1
active: [1] 74.3 nM | [2] 59 nM | [3] 74.3 nM | [4] 66.2 nM | [5] 1050 nM | [6] 83.3 nM | [7] 187 nM | [8] 187 nM | [9] 235 nM | [10] 18.7 nM

COc1cc(C)c(Sc2cnc(NC(=O)c3ccc(CNC(C)C(C)(C)C)cc3)s2)cc1C(=O)N1CCN(C(C)=O)CC1 (centres undefined)
active: [1] 14800 nM | [2] 14800 nM | [3] 16600 nM | [4] 8330 nM | [5] 3320 nM | [6] 14800 nM | [7] 18700 nM | [8] 16600 nM | [9] 20900 nM | [10] 5900 nM

Cc1cnc(Nc2ccc(CN3CCOCC3)cc2)nc1Nc1cccc(S(=O)(=O)NC(C)(C)C)c1
active: [1] 7430 nM | [2] 1180 nM | [3] 935 nM | [4] 1320 nM | [5] 743 nM | [6] 1660 nM | [7] 5260 nM | [8] 4180 nM | [9] 4690 nM | [10] 1180 nM

CC(C)(O)Cn1c(NC(=O)c2ccc(-c3cn[nH]c3)s2)nc2cc(CN3CCOCC3)ccc21
active: [1] 1180 nM | [2] 1870 nM | [3] 743 nM | [4] 743 nM | [5] 372 nM | [6] 1320 nM | [7] 418 nM | [8] 2350 nM | [9] 2350 nM | [10] 743 nM

CCS(=O)(=O)Nc1ccc2[nH]c(O)c(C(=Nc3ccc(CN4CCCCC4)cc3)c3ccccc3)c2c1
active: [1] 5900 nM | [2] 3320 nM | [3] 1320 nM | [4] 590 nM | [5] 93.5 nM | [6] 469 nM | [7] 3720 nM | [8] 332 nM | [9] 833 nM | [10] 166 nM

C=CCNc1c(O)cc2c(O)c1C[C@@H](C)C[C@H](OC)[C@@H](O)[C@@H](C)C=C(C)[C@H](OC(N)=O)[C@@H](OC)C=CC=C(C)C(=O)N2
active: [1] 418 nM | [2] 1050 nM | [3] 418 nM | [4] 118 nM | [5] 418 nM | [6] 1480 nM | [7] 833 nM | [8] 418 nM | [9] 1660 nM | [10] 46.9 nM

COc1cc(CCc2cc(NC(=O)c3ccc(N4C[C@@H](C)N[C@@H](C)C4)cc3)n[nH]2)cc(OC)c1
active: [1] 20900 nM | [2] 8330 nM | [3] 14800 nM | [4] 7430 nM | [5] 4180 nM | [6] 11800 nM | [7] 13200 nM | [8] 18700 nM | [9] 13200 nM | [10] 4690 nM

O=C1NC(=O)C(=Cc2ccc3nccc(-c4ccncc4)c3c2)S1
active: [1] 418 nM | [2] 83.3 nM | [3] 33.2 nM | [4] 132 nM | [5] 37.2 nM | [6] 46.9 nM | [7] 166 nM | [8] 235 nM | [10] 66.2 nM

CN[C@H]1[C@@H](O)[C@@H]2O[C@@H]3O[C@H](C)CC(=O)[C@]3(O)O[C@@H]2[C@@H](NC)[C@H]1O
active: [1] 662 nM | [2] 296 nM | [3] 93.5 nM | [4] 1870 nM | [5] 6620 nM | [6] 3320 nM | [7] 1480 nM | [8] 9350 nM

CCC[C@@H](C=O)NC(=O)[C@H](CC(C)C)NC(=O)[C@H](CC(C)C)NC(=O)OCc1ccccc1 (Cbz-Leu-Leu-[Nva]-aldehyde)
active: [1] 372 nM | [2] 264 nM | [3] 372 nM | [4] 235 nM | [5] 1480 nM | [6] 418 nM | [7] 469 nM | [8] 1320 nM | [9] 1660 nM | [10] 148 nM

C[C@@]12C(=O)OC(=O)[C@@]1(C)C1CCC2O1
active: [1] 1660 nM | [2] 4180 nM | [3] 2640 nM | [4] 2350 nM | [5] 46.9 nM | [6] 2640 nM | [7] 2350 nM | [8] 2960 nM | [9] 662 nM | [10] 743 nM

Source: PubChem BioAssay (NCATS)
